# The whole screen tested about 5,500 compounds, of which about 2,000 (36%) were called active. Another 18% or so got no clear call; they are omitted. The list shows a part of the results. Unmarked numbers belong to inactive results. Cut-off read from the data, not from the text of the source: active = normalized growth mostly below about 0.91 (no sharp cut-off); inconclusive = no clear call, values can overlap the other calls; inactive = mostly above about 0.92.
# Assay: chemical genetic growth profiling, strain panel (AID 1159580);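 note: tested at 20 µM; growth read once vehicle control cultures reached saturation at 30 °C; 1 = growth at the plate median or of vehicle wells; lower values mean less growth of the strain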
# Conditions: growth OD
compound,measurement,setting,value
COc1ccc(-c2coc3cc(OC)cc(O)c3c2=O)cc1,normalized growth,"S. cerevisiae deletion strains, locus YAL013W, strain DEP1, stronger effect = lower value",0.962
same,normalized growth,"S. cerevisiae deletion strains, locus YBR021W, strain FUR4, stronger effect = lower value",0.862
same,normalized growth,"S. cerevisiae deletion strains, locus YBR229C, strain ROT2, stronger effect = lower value",0.98
same,normalized growth,"S. cerevisiae deletion strains, locus YCL029C, strain bik1, stronger effect = lower value",0.966
same,normalized growth,"S. cerevisiae deletion strains, locus YDL035C, strain GPR1, stronger effect = lower value",0.959
same,normalized growth,"S. cerevisiae deletion strains, locus YDL074C, strain BRE1, stronger effect = lower value",0.91
same,normalized growth,"S. cerevisiae deletion strains, locus YDL101C, strain DUN1, stronger effect = lower value",0.98
same,normalized growth,"S. cerevisiae deletion strains, locus YDL134C, strain PPH21, stronger effect = lower value",0.982
same,normalized growth,"S. cerevisiae deletion strains, locus YDL185W, strain tfp1, stronger effect = lower value",0.968
same,normalized growth,"S. cerevisiae deletion strains, locus YDL192W, strain arf1, stronger effect = lower value",0.96
same,normalized growth,"S. cerevisiae deletion strains, locus YDR101C, strain arx1, stronger effect = lower value",0.96
same,normalized growth,"S. cerevisiae deletion strains, locus YDR150W, strain NUM1, stronger effect = lower value",0.991
same,normalized growth,"S. cerevisiae deletion strains, locus YDR162C, strain NBP2, stronger effect = lower value",0.983
same,normalized growth,"S. cerevisiae deletion strains, locus YDR318W, strain mcm21, stronger effect = lower value",0.922
same,normalized growth,"S. cerevisiae deletion strains, locus YDR388W, stronger effect = lower value",0.957
same,normalized growth,"S. cerevisiae deletion strains, locus YDR502C, strain sam2, stronger effect = lower value",0.967
same,normalized growth,"S. cerevisiae deletion strains, locus YEL061C, strain CIN8, stronger effect = lower value",0.982
same,normalized growth,"S. cerevisiae deletion strains, locus YER110C, stronger effect = lower value",0.958
same,normalized growth,"S. cerevisiae deletion strains, locus YER155C, strain BEM2, stronger effect = lower value",0.967
same,normalized growth,"S. cerevisiae deletion strains, locus YER167W, strain BCK2, stronger effect = lower value",0.933
same,normalized growth,"S. cerevisiae deletion strains, locus YGL078C, strain dbp3, stronger effect = lower value",0.978
same,normalized growth,"S. cerevisiae deletion strains, locus YGL086W, strain mad1, stronger effect = lower value",0.955
same,normalized growth,"S. cerevisiae deletion strains, locus YGL248W, strain PDE1, stronger effect = lower value",0.976
same,normalized growth,"S. cerevisiae deletion strains, locus YGR078C, strain PAC10, stronger effect = lower value",0.952
same,normalized growth,"S. cerevisiae deletion strains, locus YGR135W, strain pre9, stronger effect = lower value",0.94
same,normalized growth,"S. cerevisiae deletion strains, locus YGR229C, strain SMI1, stronger effect = lower value",0.924
same,normalized growth,"S. cerevisiae deletion strains, locus YGR252W, strain gcn5, stronger effect = lower value",0.768
same,normalized growth,"S. cerevisiae deletion strains, locus YHR030C, strain SLT2, stronger effect = lower value",0.972
same,normalized growth,"S. cerevisiae deletion strains, locus YHR079C, strain IRE1 (second series), stronger effect = lower value",0.935
same,normalized growth,"S. cerevisiae deletion strains, locus YHR094C, strain hxt1, stronger effect = lower value",0.976
same,normalized growth,"S. cerevisiae deletion strains, locus YHR129C, strain ARP1, stronger effect = lower value",0.967
same,normalized growth,"S. cerevisiae deletion strains, locus YHR200W, strain rpn10, stronger effect = lower value",0.957
same,normalized growth,"S. cerevisiae deletion strains, locus YIL066C, strain RNR3, stronger effect = lower value",0.975
same,normalized growth,"S. cerevisiae deletion strains, locus YIL073C, strain SPO22, stronger effect = lower value",0.905
same,normalized growth,"S. cerevisiae deletion strains, locus YIL125W, strain kgd1, stronger effect = lower value",0.969
same,normalized growth,"S. cerevisiae deletion strains, locus YIR030C, strain dcg1, stronger effect = lower value",0.97
same,normalized growth,"S. cerevisiae deletion strains, locus YJL095W, strain BCK1, stronger effect = lower value",0.907
same,normalized growth,"S. cerevisiae deletion strains, locus YJL134W, strain LCB3, stronger effect = lower value",0.986
same,normalized growth,"S. cerevisiae deletion strains, locus YJL168C, strain set2, stronger effect = lower value",0.975
same,normalized growth,"S. cerevisiae deletion strains, locus YJL187C, strain SWE1 (second series), stronger effect = lower value",0.972
same,normalized growth,"S. cerevisiae deletion strains, locus YJR043C, strain POL32, stronger effect = lower value",0.911
same,normalized growth,"S. cerevisiae deletion strains, locus YJR075W, strain HOC1, stronger effect = lower value",0.951
same,normalized growth,"S. cerevisiae deletion strains, locus YKL009W, strain mrt4, stronger effect = lower value",0.919
same,normalized growth,"S. cerevisiae deletion strains, locus YKL068W, stronger effect = lower value",0.989
same,normalized growth,"S. cerevisiae deletion strains, locus YKL085W, strain MDH1 (second series), stronger effect = lower value",0.982
same,normalized growth,"S. cerevisiae deletion strains, locus YKL085W, strain MDH1, stronger effect = lower value",0.982
same,normalized growth,"S. cerevisiae deletion strains, locus YKL190W, strain CNB1, stronger effect = lower value",0.979
same,normalized growth,"S. cerevisiae deletion strains, locus YKR001C, strain vps1, stronger effect = lower value",0.898 (active)
same,normalized growth,"S. cerevisiae deletion strains, locus YLR039C, strain RIC1, stronger effect = lower value",0.971
same,normalized growth,"S. cerevisiae deletion strains, locus YLR058C, strain SHM2, stronger effect = lower value",0.974
same,normalized growth,"S. cerevisiae deletion strains, locus YLR102C, strain apc9, stronger effect = lower value",0.969
same,normalized growth,"S. cerevisiae deletion strains, locus YLR262C, strain YPT6, stronger effect = lower value",0.959
same,normalized growth,"S. cerevisiae deletion strains, locus YLR268W, strain sec22, stronger effect = lower value",0.957
same,normalized growth,"S. cerevisiae deletion strains, locus YLR330W, strain CHS5, stronger effect = lower value",0.977
same,normalized growth,"S. cerevisiae deletion strains, locus YLR342W, strain FKS1 (second series), stronger effect = lower value",0.859
same,normalized growth,"S. cerevisiae deletion strains, locus YLR371W, strain rom2, stronger effect = lower value",0.969
same,normalized growth,"S. cerevisiae deletion strains, locus YLR418C, strain cdc73, stronger effect = lower value",0.889
same,normalized growth,"S. cerevisiae deletion strains, locus YML016C, strain PPZ1, stronger effect = lower value",0.975
same,normalized growth,"S. cerevisiae deletion strains, locus YML032C, strain rad52, stronger effect = lower value",0.94
same,normalized growth,"S. cerevisiae deletion strains, locus YML124C, strain tub3, stronger effect = lower value",0.974
same,normalized growth,"S. cerevisiae deletion strains, locus YMR078C, strain ctf18, stronger effect = lower value",0.96
same,normalized growth,"S. cerevisiae deletion strains, locus YMR223W, strain ubp8, stronger effect = lower value",0.94
same,normalized growth,"S. cerevisiae deletion strains, locus YMR263W, strain SAP30, stronger effect = lower value",0.967
same,normalized growth,"S. cerevisiae deletion strains, locus YMR307W, strain GAS1, stronger effect = lower value",0.81
same,normalized growth,"S. cerevisiae deletion strains, locus YNL067W, strain RPL9B, stronger effect = lower value",0.977
same,normalized growth,"S. cerevisiae deletion strains, locus YNL128W, strain TEP1, stronger effect = lower value",0.994
same,normalized growth,"S. cerevisiae deletion strains, locus YNL153C, strain GIM3, stronger effect = lower value",0.995
same,normalized growth,"S. cerevisiae deletion strains, locus YNL233W, strain BNI4, stronger effect = lower value",0.923
same,normalized growth,"S. cerevisiae deletion strains, locus YNL250W, strain rad50, stronger effect = lower value",0.968
same,normalized growth,"S. cerevisiae deletion strains, locus YNL271C, strain bni1, stronger effect = lower value",0.973
same,normalized growth,"S. cerevisiae deletion strains, locus YNL298W, strain CLA4, stronger effect = lower value",0.928
same,normalized growth,"S. cerevisiae deletion strains, locus YNL307C, strain MCK1, stronger effect = lower value",0.805 (active)
same,normalized growth,"S. cerevisiae deletion strains, locus YNL322C, strain KRE1, stronger effect = lower value",0.985
same,normalized growth,"S. cerevisiae deletion strains, locus YNR052C, strain pop2, stronger effect = lower value",0.968
same,normalized growth,"S. cerevisiae deletion strains, locus YOL006C, strain TOP1, stronger effect = lower value",0.863
same,normalized growth,"S. cerevisiae deletion strains, locus YOL012C, strain htz1",1.51
same,normalized growth,"S. cerevisiae deletion strains, locus YOL147C, strain pex11, stronger effect = lower value",0.969
same,normalized growth,"S. cerevisiae deletion strains, locus YOR061W, strain CKA2, stronger effect = lower value",0.996
same,normalized growth,"S. cerevisiae deletion strains, locus YOR069W, strain VPS5, stronger effect = lower value",0.984
same,normalized growth,"S. cerevisiae deletion strains, locus YOR136W, strain idh2, stronger effect = lower value",0.971
same,normalized growth,"S. cerevisiae deletion strains, locus YOR144C, strain elg1, stronger effect = lower value",0.975
same,normalized growth,"S. cerevisiae deletion strains, locus YOR184W, strain ser1, stronger effect = lower value",0.872 (active)
same,normalized growth,"S. cerevisiae deletion strains, locus YOR316C, strain cot1, stronger effect = lower value",0.96
same,normalized growth,"S. cerevisiae deletion strains, locus YPL055C, strain LGE1, stronger effect = lower value",0.92
same,normalized growth,"S. cerevisiae deletion strains, locus YPL241C, strain CIN2, stronger effect = lower value",0.987
same,normalized growth,"S. cerevisiae deletion strains, locus YPR119W, strain clb2, stronger effect = lower value",0.972
same,normalized growth,"S. cerevisiae deletion strains, locus YPR141C, strain kar3, stronger effect = lower value",0.99
same,normalized growth,"S. cerevisiae deletion strains, locus YPR163C, strain tif3, stronger effect = lower value",0.973
same,normalized growth,"S. cerevisiae deletion strains, locus YPR167C, strain met16, stronger effect = lower value",0.97
same,normalized growth,"S. cerevisiae deletion strains, strain wtn01, stronger effect = lower value",0.944
same,normalized growth,"S. cerevisiae strains, strain wild type, stronger effect = lower value",0.963
